# Test results reported in PubChem BioAssay (NCATS).
# Values joined by “and” are separate entries in the source; they are usually repeats but may differ in a detail not shown here. Equal entries are not always repeated. Records with an inconclusive call do not appear. Where a call stands in place of a potency, no number is given. More than one record can exist for a structure, and the calls need not agree. Active and inactive are the calls of the source. Unless noted, calls follow the shape of the dose curve; as a rule, active = well fitted curve in either direction with a large enough effect (not every such curve was filed as active); inconclusive = small, poorly fitted or top-dose-only effect, or another doubt; inactive = flat fitted curve, though single readings scatter.
# Key:
# [1] = AP1 Signaling Pathway (AID 357);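 also: ME-180 reporter cells stimulated with EGF at its EC50 level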
# Procedure, shortened: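 Titration-series screen for positive or negative modulators of EC50 EGF-induced signaling in ME-180 cells carrying an AP-1-driven beta-lactamase reporter. After 5 hours at 37 degrees Celsius, CCF4 460nm/530nm emission ratio gave %Activity; AC50 values derived.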
# [2] = target: Cytochrome P450 1A2 (Homo sapiens) (UniProt P05177); assay: p450-cyp1a2 (AID 410; calls by dose curve; also: potency is read from the fitted curve at half-maximal effect)
# Cytochrome P450 1A2 (Homo sapiens), sequence (P05177 whole entry, looked up): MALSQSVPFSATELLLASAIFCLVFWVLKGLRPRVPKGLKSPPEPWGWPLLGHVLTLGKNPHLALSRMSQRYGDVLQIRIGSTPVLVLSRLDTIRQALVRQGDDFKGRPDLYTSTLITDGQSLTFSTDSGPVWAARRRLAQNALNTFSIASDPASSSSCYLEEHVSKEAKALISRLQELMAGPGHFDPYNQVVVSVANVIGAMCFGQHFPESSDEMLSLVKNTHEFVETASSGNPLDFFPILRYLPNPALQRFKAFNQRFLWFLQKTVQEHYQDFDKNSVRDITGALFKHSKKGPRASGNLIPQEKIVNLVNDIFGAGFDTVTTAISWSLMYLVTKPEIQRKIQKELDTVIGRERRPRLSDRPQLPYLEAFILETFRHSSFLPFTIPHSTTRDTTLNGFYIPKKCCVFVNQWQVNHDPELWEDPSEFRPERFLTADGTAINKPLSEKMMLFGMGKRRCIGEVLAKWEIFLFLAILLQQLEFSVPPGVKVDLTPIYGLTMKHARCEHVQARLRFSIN
# Procedure, shortened: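 Luminescent demethylation readout: Luciferin-ME (100uM, equal to Km) turned over by 20nM CYP1A2 for 60 min at room temperature after NADPH regeneration addition, following 10 min compound preincubation. Normalization used 57 uM furafylline as full inhibition.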
# [3] = Stat Signaling Pathway (AID 446);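 also: ME-180 cervical cancer cells given 40 pM IL-6 alongside compound; SIE-controlled beta-lactamase reporter measured as 460/530 nm FRET emission ratio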
# Procedure, shortened: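 Overnight-plated ME-180 cells bearing a STAT Inducible Element beta-lactamase reporter; 5 h co-exposure to compound and 40 pM IL-6; values normalized to 300 pM IL-6 and 125 nM JAK inhibitor controls.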
# [4] = target: Glucocorticoid receptor (Homo sapiens) (UniProt P04150); assay: GR-GFP Redistribution (AID 450;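 active = compounds whose dose series gives a full or clear partial fitted curve of increased nuclear translocation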; also: potency is read from the fitted curve at half-maximal effect); details: U2OS GR-GFP nuclear translocation, laser cytometry, 2 h
# Glucocorticoid receptor (Homo sapiens), sequence (P04150 whole entry, looked up, the tested form may be a part): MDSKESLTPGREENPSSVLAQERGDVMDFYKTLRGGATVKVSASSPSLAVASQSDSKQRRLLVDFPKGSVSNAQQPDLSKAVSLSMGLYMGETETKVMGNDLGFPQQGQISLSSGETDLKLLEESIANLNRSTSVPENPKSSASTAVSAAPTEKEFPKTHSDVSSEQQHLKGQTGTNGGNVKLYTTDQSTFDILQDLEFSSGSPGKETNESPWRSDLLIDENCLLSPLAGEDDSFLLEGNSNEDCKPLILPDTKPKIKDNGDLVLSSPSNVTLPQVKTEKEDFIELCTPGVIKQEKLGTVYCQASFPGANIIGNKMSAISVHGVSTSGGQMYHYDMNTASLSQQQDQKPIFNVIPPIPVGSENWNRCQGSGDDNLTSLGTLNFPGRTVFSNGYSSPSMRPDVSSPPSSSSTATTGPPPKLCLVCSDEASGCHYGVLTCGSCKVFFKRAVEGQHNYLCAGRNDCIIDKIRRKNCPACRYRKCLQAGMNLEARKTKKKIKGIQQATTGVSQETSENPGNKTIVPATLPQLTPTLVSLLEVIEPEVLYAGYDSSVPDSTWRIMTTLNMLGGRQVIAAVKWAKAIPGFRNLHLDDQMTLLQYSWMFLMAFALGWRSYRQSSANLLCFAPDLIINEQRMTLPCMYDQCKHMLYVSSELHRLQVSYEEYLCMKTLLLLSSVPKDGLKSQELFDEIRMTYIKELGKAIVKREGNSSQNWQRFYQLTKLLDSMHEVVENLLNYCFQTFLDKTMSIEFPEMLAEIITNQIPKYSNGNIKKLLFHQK
# [5] = target: Glucocorticoid receptor (Homo sapiens) (UniProt P04150); assay: GR-EFC Redistribution (AID 451; calls by dose curve; also: potency is read from the fitted curve at half-maximal effect); details: CHO-K1 GR-EFC translocation, beta-gal luminescence, 2 h
# Procedure, shortened: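 CHO-K1 cells expressing nuclear EA and GR-ED fragments of b-gal; compounds titrated up to 46 uM final, 2 h at 37 C. GR nuclear translocation read as complemented b-gal luminescence after 1 h RT detection.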
# [6] = target: Mitogen-activated protein kinase 10 (Mus musculus) (UniProt Q61831); assay: JNK3 AlphaScreen Assay (AID 530);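 also: kinase came from lysate of stimulated human HepG2 cells; signal reports phosphorylation of biotinylated GST-cJun 1-79 at Ser73 with 10 µM ATP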
# Procedure, shortened: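 Activity was read by AlphaScreen after JNK3-containing HepG2 lysate (cytokine pre-activated) phosphorylated biotinylated GST-cJun with 10 uM ATP at room temperature. Phospho-Ser73 cJun antibody with Protein-A acceptor beads provided detection.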
# [7] = target: 3',5'-cyclic-AMP phosphodiesterase 4B (Homo sapiens) (UniProt Q07343); assay: qHTS Assay for Inhibitors of PDE-IV (AID 607; active = well fitted activation curve with a large enough effect in the main read-out, with a control signal flat, not every such curve was filed as active)
# 3',5'-cyclic-AMP phosphodiesterase 4B (Homo sapiens), sequence (Q07343 whole entry, looked up): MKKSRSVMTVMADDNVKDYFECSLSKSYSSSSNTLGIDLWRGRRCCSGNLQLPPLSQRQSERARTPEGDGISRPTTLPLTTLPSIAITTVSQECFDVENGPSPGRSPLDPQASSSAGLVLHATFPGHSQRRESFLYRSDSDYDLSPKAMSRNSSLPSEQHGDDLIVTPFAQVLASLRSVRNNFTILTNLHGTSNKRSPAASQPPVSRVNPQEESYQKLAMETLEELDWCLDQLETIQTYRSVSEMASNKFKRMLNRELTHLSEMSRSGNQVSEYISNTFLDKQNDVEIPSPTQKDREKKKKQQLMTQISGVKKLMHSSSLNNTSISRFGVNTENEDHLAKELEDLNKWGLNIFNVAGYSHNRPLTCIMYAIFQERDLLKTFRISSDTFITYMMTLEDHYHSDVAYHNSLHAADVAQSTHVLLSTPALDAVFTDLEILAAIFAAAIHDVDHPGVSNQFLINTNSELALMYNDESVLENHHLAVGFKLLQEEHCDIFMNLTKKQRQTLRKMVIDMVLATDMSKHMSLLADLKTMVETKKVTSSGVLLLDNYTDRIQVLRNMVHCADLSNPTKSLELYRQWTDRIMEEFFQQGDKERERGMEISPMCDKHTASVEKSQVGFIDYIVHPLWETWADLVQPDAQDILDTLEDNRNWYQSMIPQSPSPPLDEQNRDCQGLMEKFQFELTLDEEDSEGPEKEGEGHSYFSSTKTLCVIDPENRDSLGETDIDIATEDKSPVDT
# Procedure, shortened: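 Live HEK293 cells with a modified cyclic nucleotide-gated (CNG) channel report intracellular cAMP via membrane-potential dye fluorescence (ex 535/em 590 nm). Endogenous PDE-IV was targeted. Compounds were tested at up to 22.9 uM final; RO 20-1724 100 uM served as control.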
# [8] = qHTS Assay for Lipid Storage Modulators (AID 1519; calls by dose curve); details: Drosophila S3 cells, BODIPY lipid droplet/cell ratio, laser cytometry, cells loaded with oleic acid; for activity change, negative = inhibition: at 25.7 µM (top of the series)
# Procedure, shortened: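 Cells seeded at 5,000 per well were treated with compounds over a concentration series and loaded with oleic acid (400 uM, as added). Lipid droplet fluorescence (488 nm excitation, 500-530 nm channel) was read by laser-scanning cytometry and normalized to 20 uM Triacsin C.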
# [9] = target: ATP-dependent 6-phosphofructokinase (Trypanosoma brucei brucei) (UniProt O15648); assay: qHTS Assay to Find Inhibitors of T. brucei phosphofructokinase: hit validation (AID 492961; active = well fitted curve in the direction sought with a large enough effect; an effect the other way counts as inactive or inconclusive;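 also: luminescence reports ADP formed as PFK phosphorylates fructose-6-phosphate with ATP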)
# ATP-dependent 6-phosphofructokinase (Trypanosoma brucei brucei), sequence (O15648 whole entry, looked up): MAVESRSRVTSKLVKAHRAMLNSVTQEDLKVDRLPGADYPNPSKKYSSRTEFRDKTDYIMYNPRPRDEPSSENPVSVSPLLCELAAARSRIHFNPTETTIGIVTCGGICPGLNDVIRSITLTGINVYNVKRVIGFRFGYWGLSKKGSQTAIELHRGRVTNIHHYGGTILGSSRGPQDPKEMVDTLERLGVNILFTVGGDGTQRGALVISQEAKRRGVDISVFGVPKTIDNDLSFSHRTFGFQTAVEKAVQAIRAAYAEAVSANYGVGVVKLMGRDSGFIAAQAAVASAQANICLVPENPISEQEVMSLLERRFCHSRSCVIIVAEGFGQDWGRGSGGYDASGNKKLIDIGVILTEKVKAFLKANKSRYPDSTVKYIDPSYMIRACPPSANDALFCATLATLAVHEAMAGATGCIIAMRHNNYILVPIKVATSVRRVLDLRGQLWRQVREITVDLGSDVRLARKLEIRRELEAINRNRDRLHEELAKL
# Procedure, shortened: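 Inhibition of parasite PFK is measured as reduced ADP formation, quantified via luciferase after ATP depletion. Assay used 0.1 mM ATP, 0.5 mM F6P, 1.25 nM enzyme, 45 min incubation.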
# [10] = target: Ubiquitin carboxyl-terminal hydrolase 1 (Homo sapiens) (UniProt O94782); assay: Inhibitors of USP1/UAF1: Pilot qHTS (AID 504865; active = well fitted curve in the direction sought with a large enough effect; an effect the other way counts as inactive or inconclusive; also: nearly all actives have a fitted effect of over 35% in size; also: potency is read from the fitted curve at half-maximal effect;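 as to activity change, negative = inhibition: rhodamine fluorescence freed from ubiquitin-rhodamine substrate followed over time; top concentration of the series differs between compounds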)
# Ubiquitin carboxyl-terminal hydrolase 1 (Homo sapiens), sequence (O94782 whole entry, looked up): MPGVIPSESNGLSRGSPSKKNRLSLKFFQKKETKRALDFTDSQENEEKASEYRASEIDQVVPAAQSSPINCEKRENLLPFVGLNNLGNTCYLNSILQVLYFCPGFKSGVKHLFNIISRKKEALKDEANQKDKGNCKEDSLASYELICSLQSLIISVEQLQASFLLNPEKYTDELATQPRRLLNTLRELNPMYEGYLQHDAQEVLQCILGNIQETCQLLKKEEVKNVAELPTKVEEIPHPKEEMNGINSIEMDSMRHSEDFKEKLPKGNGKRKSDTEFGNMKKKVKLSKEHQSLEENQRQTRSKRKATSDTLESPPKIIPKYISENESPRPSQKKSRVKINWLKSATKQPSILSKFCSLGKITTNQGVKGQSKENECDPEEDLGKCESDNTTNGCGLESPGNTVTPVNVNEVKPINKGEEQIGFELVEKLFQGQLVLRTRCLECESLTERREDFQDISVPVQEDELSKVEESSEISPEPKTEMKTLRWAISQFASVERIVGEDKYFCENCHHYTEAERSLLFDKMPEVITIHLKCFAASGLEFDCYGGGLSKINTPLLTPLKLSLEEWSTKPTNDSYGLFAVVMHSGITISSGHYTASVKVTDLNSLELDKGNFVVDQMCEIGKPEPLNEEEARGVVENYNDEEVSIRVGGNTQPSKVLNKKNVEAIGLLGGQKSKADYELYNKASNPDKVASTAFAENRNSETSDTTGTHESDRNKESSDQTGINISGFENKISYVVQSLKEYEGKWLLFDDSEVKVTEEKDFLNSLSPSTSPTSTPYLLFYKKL
# Procedure, shortened: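 Kinetic fluorescence assay: 1nM USP1/UAF1, 15 min compound preincubation, then 150nM Ub-Rho; 480/540 nm.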
# [11] = qHTS profiling for inhibitors of Plasmodium falciparum proliferation (AID 504749; active = well fitted curve in the direction sought with a large enough effect; an effect the other way counts as inactive or inconclusive; also: nearly all actives have a fitted effect of over 60% in size); details: P. falciparum in erythrocytes, SYBR Green DNA, 72 h
# Procedure, shortened: (§1)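 Each compound contacts P. falciparum-infected red blood cells for 72 h at 37 C; lysis buffer (Tris, EDTA, saponin, Triton X, SYBR Green I) is added and fluorescence measured next morning; values normalized to controls.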
# CP262 = assay: as above; details: P. falciparum in erythrocytes, SYBR Green DNA, 72 h; series mostly up to 28.7 µM
# Procedure, shortened: as §1
# [12] = NFAT Signaling Pathway (AID 444); details: Jurkat NFAT-bla M1, carbachol, beta-lactamase ratio, 5 h;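 also: carbachol stimulus at about its EC50 of 1 µM final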
# Procedure, shortened: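 Jurkat cells with NFAT-driven β-lactamase reporter and co-expressed M1 receptor, stimulated with carbachol (final 1 uM, ~EC50), compound titration, 5 h at 37 °C. CCF4 loaded 1 h at RT; 460/530 nm ratio gave %activity and AC50.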
# [13] = target: Cytochrome P450 2D6 (Homo sapiens) (UniProt P10635); assay: qHTS Assay for Inhibitors and Substrates of Cytochrome P450 2D6 (AID 891; active = well fitted curve in the direction sought with a large enough effect; an effect the other way counts as inactive or inconclusive; also: nearly all actives have a fitted effect of over 60% in size; also: potency is read from the fitted curve at half-maximal effect;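 as to activity change, negative = inhibition: luciferin methyl ether substrate demethylated by CYP2D6 with NADPH regeneration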)
# Cytochrome P450 2D6 (Homo sapiens), sequence (P10635 whole entry, looked up): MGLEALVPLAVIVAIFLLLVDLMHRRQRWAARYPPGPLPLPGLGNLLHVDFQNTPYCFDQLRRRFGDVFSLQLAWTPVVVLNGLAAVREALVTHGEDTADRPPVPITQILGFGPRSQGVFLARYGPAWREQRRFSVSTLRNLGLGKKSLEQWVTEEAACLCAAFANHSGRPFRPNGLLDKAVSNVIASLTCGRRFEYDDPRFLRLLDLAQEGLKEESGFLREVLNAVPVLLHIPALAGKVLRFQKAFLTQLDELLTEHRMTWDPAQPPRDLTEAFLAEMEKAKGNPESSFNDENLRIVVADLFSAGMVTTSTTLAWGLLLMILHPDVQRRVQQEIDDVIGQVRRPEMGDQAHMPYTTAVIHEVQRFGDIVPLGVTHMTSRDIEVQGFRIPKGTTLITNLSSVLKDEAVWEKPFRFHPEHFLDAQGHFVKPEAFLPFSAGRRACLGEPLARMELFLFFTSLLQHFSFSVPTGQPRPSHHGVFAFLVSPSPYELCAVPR
# Procedure, shortened: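 Luminescent read-out of luciferin formed by 5 nM human CYP2D6 demethylating 30 uM Luciferin-ME EGE (Km level) over 60 min at room temperature after NADPH regeneration addition. Data normalized to full inhibition by 1.43 uM quinidine.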
# CP203 = assay: qHTS profiling for inhibitors of Plasmodium falciparum proliferation (AID 504749); also: nearly all actives have a fitted effect of over 60% in size; details: P. falciparum in erythrocytes, SYBR Green DNA, 72 h; series mostly up to 28.7 µM
# Procedure, shortened: as §1
# CP215 = assay: as above; details: P. falciparum in erythrocytes, SYBR Green DNA, 72 h; series mostly up to 28.7 µM
# Procedure, shortened: as §1
# CP268 = assay: as above; details: P. falciparum in erythrocytes, SYBR Green DNA, 72 h; series mostly up to 28.7 µM
# Procedure, shortened: as §1
# CP297 = assay: as above; details: P. falciparum in erythrocytes, SYBR Green DNA, 72 h; series mostly up to 28.7 µM
# Procedure, shortened: as §1
# [14] = target: Cytochrome P450 3A4 (Homo sapiens) (UniProt P08684); assay: qHTS Assay for Activators of Cytochrome P450 3A4 (AID 885; active = well fitted curve in the direction sought with a large enough effect; an effect the other way counts as inactive or inconclusive; also: nearly all actives have a fitted effect of over 65% in size)
# Cytochrome P450 3A4 (Homo sapiens), sequence (P08684 whole entry, looked up): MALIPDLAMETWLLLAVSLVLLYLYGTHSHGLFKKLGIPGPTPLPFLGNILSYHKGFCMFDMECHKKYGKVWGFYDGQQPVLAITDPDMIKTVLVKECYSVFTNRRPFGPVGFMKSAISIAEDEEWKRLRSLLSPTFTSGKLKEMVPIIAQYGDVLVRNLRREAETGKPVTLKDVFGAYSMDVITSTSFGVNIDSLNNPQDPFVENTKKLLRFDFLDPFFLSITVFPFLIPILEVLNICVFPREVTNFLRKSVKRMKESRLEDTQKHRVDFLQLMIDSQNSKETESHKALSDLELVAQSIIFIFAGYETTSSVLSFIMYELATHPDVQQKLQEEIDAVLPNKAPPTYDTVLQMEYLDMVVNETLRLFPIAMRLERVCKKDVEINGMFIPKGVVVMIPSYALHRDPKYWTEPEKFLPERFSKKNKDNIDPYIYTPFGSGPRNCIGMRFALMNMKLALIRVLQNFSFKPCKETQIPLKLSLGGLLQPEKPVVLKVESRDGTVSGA
# Procedure, shortened: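 Using 20nM recombinant human CYP3A4 in potassium phosphate (200mM), substrate Luciferin-PPXE at 25uM, luminescent luciferin detection followed a 60-min RT NADPH reaction; data scaled to 57 uM ketoconazole.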
# [15] = measured here: cell count channel max response
# [16] = measured here: lipid channel max response
compound,measurement,setting,value
CC[C@]1(c2cccc(O)c2)CCCCN(C)C1,outcome,[1],inactive
same,Potency,[2],inactive
same,outcome,[3],inactive
same,Potency,[4],> 20.6 µM (inactive)
same,Potency,[5],> 20.6 µM (inactive)
same,outcome,[6],inactive
same,Potency,[7],inactive
same,"activity change, negative = inhibition",[8],-0.585% (inactive)
same,max response,[8]; [15],-13.2%
same,max response,[8]; [16],-11.2%
same,Potency,[9],inactive
same,Potency,[10],inactive
same,"activity, negative = inhibition","[11]; at 12.8 µM (top of the series), parasite line A",-7.81% (inactive)
same,Potency,CP262,inactive
COC1=C[C@H]2C3=C([C@H]2C1=O)[C@H](NC(C)=O)CCc1cc(OC)c(OC)c(OC)c13,outcome,[1],inactive
same,Potency,[2],inactive
same,"activity change, negative = inhibition",[12]; at 17.2 µM (top of the series),-4.77% (inactive)
same,outcome,[3],inactive
same,Potency,[4],> 20.6 µM (inactive)
same,Potency,[5],> 20.6 µM (inactive)
same,outcome,[6],inactive
same,Potency,[7],inactive
same,"activity change, negative = inhibition",[8],0.263% (inactive)
same,max response,[8]; [15],1.69%
same,max response,[8]; [16],2.18%
same,Potency,[10],inactive
CC[N@+]1(C)CCC[C@@H](OC(=O)C(O)(c2ccccc2)c2ccccc2)C1,outcome,[1],inactive
same,Potency,[2],inactive
same,"activity change, negative = inhibition",[12]; at 17.2 µM (top of the series),-31.8% (active)
same,outcome,[3],inactive
same,Potency,[4],> 20.6 µM (inactive)
same,Potency,[5],> 20.6 µM (inactive)
same,outcome,[6],inactive
same,Potency,[7],inactive
same,Potency,[13],5.01 µM (active)
same,"activity change, negative = inhibition",[8],-4.06% (inactive)
same,max response,[8]; [15],-4.84%
same,max response,[8]; [16],-5.77%
same,Potency,[10],inactive
C#CCN(C)[C@@H](C)Cc1ccccc1,outcome,[1],inactive
same,Potency,[2],25.1 µM (active) and 10 µM (active)
same,"activity change, negative = inhibition",[12]; at 17.2 µM (top of the series),-14.3% (inactive)
same,"activity change, negative = inhibition",[12]; at 38 µM (top of the series),-2.85% (inactive)
same,outcome,[3],inactive
same,Potency,[4],> 46 µM (inactive) and > 20.6 µM (inactive)
same,Potency,[5],> 46 µM (inactive) and > 20.6 µM (inactive)
same,outcome,[6],inactive
same,Potency,[7],inactive
same,"activity change, negative = inhibition",[8],-2.3% (inactive)
same,max response,[8]; [15],2.02%
same,max response,[8]; [16],-0.249%
same,Potency,[9],inactive
same,"activity, negative = inhibition","[11]; at 28.7 µM (top of the series), parasite line A",-9.65% (inactive)
same,"activity, negative = inhibition","[11]; at 28.7 µM (top of the series), parasite line B",13.3% (inactive)
same,Potency,CP203,inactive
same,Potency,CP215,inactive
same,Potency,CP262,inactive
same,Potency,CP268,inactive
same,Potency,CP297,inactive
CN(C)[C@@H]1C(=O)C(C(N)=O)=C(O)[C@]2(O)C(=O)C3=C(O)c4c(O)cccc4[C@@](C)(O)[C@H]3[C@H](O)[C@@H]12,outcome,[1],inactive
same,Potency,[2],inactive
same,"activity change, negative = inhibition",[12]; at 17.2 µM (top of the series),-3.39% (inactive)
same,outcome,[3],inactive
same,outcome,[6],inactive
same,Potency,[7],inactive
same,"activity change, negative = inhibition",[8],-0.12% (inactive)
same,max response,[8]; [15],-12.1%
same,max response,[8]; [16],-10.8%
same,Potency,[10],31.6 µM (active)
C=C1C/C(=C\C)C(=O)O[C@@H]2CCN3CC=C(COC(=O)[C@@]1(C)O)[C@H]23,outcome,[1],inactive
same,Potency,[2],inactive
same,"activity change, negative = inhibition",[12]; at 17.2 µM (top of the series),-7.46% (inactive)
same,outcome,[3],inactive
same,Potency,[4],> 20.6 µM (inactive)
same,Potency,[5],> 20.6 µM (inactive)
same,outcome,[6],inactive
same,Potency,[7],inactive
same,Potency,[14],inactive
same,"activity change, negative = inhibition",[8],1.53% (inactive)
same,max response,[8]; [15],8.7%
same,max response,[8]; [16],10.5%
same,Potency,[10],inactive
COc1cc2c(cc1OC)[C@H](C)NCC2,outcome,[1],inactive
same,Potency,[2],inactive and 20 µM (active)
same,"activity change, negative = inhibition",[12]; at 17.2 µM (top of the series),4.97% (inactive)
same,outcome,[3],inactive
same,Potency,[4],> 20.6 µM (inactive) and > 46 µM (inactive)
same,Potency,[5],> 20.6 µM (inactive) and > 46 µM (inactive)
same,outcome,[6],inactive
same,Potency,[7],inactive
same,Potency,[13],inactive
same,"activity change, negative = inhibition",[8],-2.81% (inactive)
same,max response,[8]; [15],-4.52%
same,max response,[8]; [16],-9.32%
same,Potency,[10],inactive
